Bioassay records deposited in PubChem BioAssay by several laboratories.
Shown are actives, neighbours in structure and some others; about 2.9% of the full set was active somewhere.
Myeloid diff MLP – compounds promoting myeloid differentiation; ER-HoxA9 myeloid progenitors, lysozyme-GFP differentiation, flow cytometry; calls only at 10 µM; hit rate 1% among 360,000; AID 624256;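 active means normalized GFP-positive differentiation at or above the plate's own cutoff, the solvent-only control mean plus 3 SD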;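 further: cells exposed to compound for four days before flow analysis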
DAGLB inhibitor – diacylglycerol lipase beta (human) inhibition | inhibition, % at 5.17 µM | HEK293T DAGLB membrane lysate, EnzChek fluorogenic substrate | AID 504411 | Q8NCG7 | hit rate 0.059% among 340,000; in the data active means inhibition above about 34%
H9c2 protect – myocardial damage modulation in H9c2 cells | H9c2 cardiomyocytes, H2O2 injury protection, ATPLite, 2 h | protection from H2O2 cell death, % at 20 µM | hit rate 0.63% among 360,000 | AID 588492;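 active means compounds giving at least 50% protection of heart cells from peroxide-induced death in the single-dose screen, raw or plate-pattern-corrected value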
Rtt109 Vps75 – blocks Candida albicans Rtt109/Vps75 acetyltransferase activity | Q5AAJ8 | purified Rtt109/Vps75, ThioGlo CoA-SH fluorescence, 4 h | inhibition, % at 34.9 µM | hit rate 0.16% among 330,000 | AID 540336;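 active means inhibition of at least 50% in every replicate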
ABHD5 PLIN5 PPI – ABHD5-PLIN5 protein interaction inhibition; AID 602281; Split G. princeps luciferase complementation, luminescence, 4 h; hit rate 0.78% among 360,000; inhibition, % at 4 µM;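 active means inhibition above the mean inhibition across every tested compound plus 3 SD, cut at about 22% in these data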
HGIII-sPLA2 inh – Blocks human group III sPLA2 activity; QFRET BODIPY PC-A2 liposome hydrolysis, fluorescence; hit rate 0.56% among 370,000; inhibition, % at 12.2 µM; Q9NZ20;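 active means inhibition above mean plus 3 SD of compounds lying within the high and low control bounds, cut at about 19% in these data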
Target sequence (Q9NZ20 whole entry, looked up): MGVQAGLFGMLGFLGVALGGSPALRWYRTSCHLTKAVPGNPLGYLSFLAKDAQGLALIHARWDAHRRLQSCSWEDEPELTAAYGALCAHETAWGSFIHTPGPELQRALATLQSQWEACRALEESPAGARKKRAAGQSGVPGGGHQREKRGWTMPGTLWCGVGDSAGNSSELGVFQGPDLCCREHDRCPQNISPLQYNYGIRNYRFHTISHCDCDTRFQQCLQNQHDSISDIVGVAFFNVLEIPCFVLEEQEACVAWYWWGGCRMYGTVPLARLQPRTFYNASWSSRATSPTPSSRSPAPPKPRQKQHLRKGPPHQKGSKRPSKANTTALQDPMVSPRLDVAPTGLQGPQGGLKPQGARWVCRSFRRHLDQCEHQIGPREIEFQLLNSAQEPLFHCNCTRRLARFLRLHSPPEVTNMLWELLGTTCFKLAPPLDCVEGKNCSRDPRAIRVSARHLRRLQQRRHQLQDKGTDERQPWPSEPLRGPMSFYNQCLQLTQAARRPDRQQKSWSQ
Hits are given with their value.

What do the screens show for `COC(=O)[C@H]1C[C@@]2(O)CN(S(=O)(=O)c3ccc(C)cc3)C[C@@]2(OC(=O)NCc2ccccc2F)C[C@H]1C(=O)OC`?
Myeloid diff MLP: active; DAGLB inhibitor: inactive; H9c2 protect: inactive; ABHD5 PLIN5 PPI: inactive; HGIII-sPLA2 inh: inactive

Results for COc1cc2ccc(=O)oc2c(O)c1O ?
Myeloid diff MLP: inactive; DAGLB inhibitor: inactive; H9c2 protect: inactive; Rtt109 Vps75: 125.6; ABHD5 PLIN5 PPI: inactive; HGIII-sPLA2 inh: inactive

Results for C[C@H]1CCC2[C@](C)(CO)[C@@H](O)CC[C@]2(C)[C@@]12CCC(CO)(CCO)O2 (some centres undefined) ?
Myeloid diff MLP: inactive; DAGLB inhibitor: inactive; H9c2 protect: inactive; Rtt109 Vps75: inactive; ABHD5 PLIN5 PPI: inactive; HGIII-sPLA2 inh: inactive

What do the screens show for `OC(CCN1CCC2(CC1)OCCO2)C(F)(F)F` (centres undefined)?
Myeloid diff MLP: inactive; DAGLB inhibitor: inactive; H9c2 protect: inactive; Rtt109 Vps75: inactive; ABHD5 PLIN5 PPI: inactive; HGIII-sPLA2 inh: inactive

How did O=C(/C=C1\NC2(CCCC2)Cc2ccccc21)C(=O)N/N=C/c1ccc(O)c(O)c1 do in these assays?
Myeloid diff MLP: inactive; DAGLB inhibitor: inactive; H9c2 protect: 102; Rtt109 Vps75: inactive; ABHD5 PLIN5 PPI: inactive; HGIII-sPLA2 inh: inactive

Results for CCn1c(-c2ccccc2)c[nH]c1=S ?
Myeloid diff MLP: inactive; DAGLB inhibitor: inactive; H9c2 protect: inactive; Rtt109 Vps75: inactive; ABHD5 PLIN5 PPI: inactive; HGIII-sPLA2 inh: inactive

What do the screens show for `O=C(Nc1cccc2ncccc12)c1ccc(Cl)cc1`?
Myeloid diff MLP: inactive; DAGLB inhibitor: inactive; H9c2 protect: inactive; Rtt109 Vps75: inactive; ABHD5 PLIN5 PPI: inactive; HGIII-sPLA2 inh: inactive

Results for COc1cccc(CN(C)C[C@@H]2OCc3ccccc3-c3c(n(C)c4ccccc34)C(=O)N([C@@H](C)CO)C[C@H]2C)c1 ?
Myeloid diff MLP: active; DAGLB inhibitor: inactive; H9c2 protect: inactive; ABHD5 PLIN5 PPI: inactive; HGIII-sPLA2 inh: inactive

Results for CCOC(=O)c1sc2nc(CC(=O)OC)nc(NCc3ccco3)c2c1C ?
Myeloid diff MLP: active; DAGLB inhibitor: inactive; H9c2 protect: inactive; Rtt109 Vps75: inactive; ABHD5 PLIN5 PPI: inactive; HGIII-sPLA2 inh: inactive

How did CCCN1C(=O)/C(=C/c2c(NCCCOCC)nc3c(C)cccn3c2=O)SC1=S do in these assays?
Myeloid diff MLP: active; DAGLB inhibitor: inactive; H9c2 protect: inactive; Rtt109 Vps75: inactive; ABHD5 PLIN5 PPI: inactive; HGIII-sPLA2 inh: inactive

How did CC(C)CCNC(=O)C1CCN(S(=O)(=O)c2ccc3c(c2)CC(C)N3C(=O)C2CCC2)CC1 (centres undefined) do in these assays?
Myeloid diff MLP: inactive; DAGLB inhibitor: inactive; H9c2 protect: inactive; Rtt109 Vps75: 94; ABHD5 PLIN5 PPI: inactive; HGIII-sPLA2 inh: inactive

How did CCN(CC)CCCNC1CCS(=O)(=O)C1 (centres undefined) do in these assays?
Myeloid diff MLP: inactive; DAGLB inhibitor: inactive; H9c2 protect: inactive; Rtt109 Vps75: inactive; ABHD5 PLIN5 PPI: inactive; HGIII-sPLA2 inh: inactive

What do the screens show for `Cc1ccc(-c2noc(CCC(=O)NC3CCN(Cc4ccccc4)CC3)n2)cc1`?
Myeloid diff MLP: inactive; DAGLB inhibitor: inactive; H9c2 protect: inactive; Rtt109 Vps75: inactive; ABHD5 PLIN5 PPI: inactive; HGIII-sPLA2 inh: inactive

How did COc1ccc(Nc2nc(Nc3ccc(OC)cc3)nc(-n3[nH]c(=O)c(C)c3C)n2)cc1 do in these assays?
Myeloid diff MLP: inactive; DAGLB inhibitor: inactive; H9c2 protect: 92; Rtt109 Vps75: inactive; ABHD5 PLIN5 PPI: inactive; HGIII-sPLA2 inh: inactive

What do the screens show for `CCOc1cc(/C=C/c2nc3ccccc3c(=O)[nH]2)ccc1O`?
Myeloid diff MLP: inactive; DAGLB inhibitor: inactive; H9c2 protect: 57.1; Rtt109 Vps75: inactive; ABHD5 PLIN5 PPI: inactive; HGIII-sPLA2 inh: inactive

What do the screens show for `CCOc1ccc(N(CC(=O)NC2CCCC2)C(=O)c2ccc(C)s2)cc1`?
Myeloid diff MLP: inactive; DAGLB inhibitor: inactive; H9c2 protect: inactive; Rtt109 Vps75: inactive; ABHD5 PLIN5 PPI: inactive; HGIII-sPLA2 inh: inactive

What do the screens show for `O=C(Oc1cccc2cccnc12)c1cccs1`?
Myeloid diff MLP: active; DAGLB inhibitor: inactive; H9c2 protect: inactive; Rtt109 Vps75: inactive; ABHD5 PLIN5 PPI: inactive; HGIII-sPLA2 inh: inactive

How did Cc1ccc(/C=N/NC(=O)c2cccc(NC(=O)c3ccccc3Cl)c2)o1 do in these assays?
Myeloid diff MLP: active; DAGLB inhibitor: inactive; H9c2 protect: inactive; Rtt109 Vps75: inactive; ABHD5 PLIN5 PPI: inactive; HGIII-sPLA2 inh: inactive

What do the screens show for `COc1cc(-c2nnc(SCC(=O)c3ccccc3)o2)cc(OC)c1OC`?
Myeloid diff MLP: inactive; DAGLB inhibitor: inactive; H9c2 protect: inactive; Rtt109 Vps75: inactive; ABHD5 PLIN5 PPI: inactive; HGIII-sPLA2 inh: inactive

Results for COC(=O)c1ccc(N)c(N=CC2=C(O)CC(C)(C)CC2=O)c1 ?
Myeloid diff MLP: active; DAGLB inhibitor: inactive; H9c2 protect: 58.1; Rtt109 Vps75: inactive; ABHD5 PLIN5 PPI: inactive; HGIII-sPLA2 inh: inactive

Results for Fc1ccc(C[n+]2csc3ccccc32)cc1 ?
Myeloid diff MLP: inactive; DAGLB inhibitor: inactive; H9c2 protect: inactive; Rtt109 Vps75: inactive; ABHD5 PLIN5 PPI: 54; HGIII-sPLA2 inh: inactive

How did COc1cc(NC(=O)c2csc(-c3ccncc3)n2)cc(C(=O)Nc2cccc(C(F)(F)F)c2)c1 do in these assays?
Myeloid diff MLP: inactive; DAGLB inhibitor: inactive; H9c2 protect: 59.4; Rtt109 Vps75: inactive; ABHD5 PLIN5 PPI: inactive; HGIII-sPLA2 inh: inactive

Results for CS(=O)(=O)c1sc2nc(-c3cccs3)cc(-c3ccccc3)c2c1N ?
Myeloid diff MLP: active; DAGLB inhibitor: inactive; H9c2 protect: inactive; Rtt109 Vps75: inactive; ABHD5 PLIN5 PPI: inactive; HGIII-sPLA2 inh: inactive

Results for COc1ccc(/C=N/NC(=O)c2sccc2OCc2ccc(F)cc2)cc1OC ?
Myeloid diff MLP: inactive; DAGLB inhibitor: inactive; H9c2 protect: 53.2; Rtt109 Vps75: inactive; ABHD5 PLIN5 PPI: inactive; HGIII-sPLA2 inh: inactive

How did O=C(c1ccco1)N1CCN(Cc2nc3ccc([N+](=O)[O-])cc3c(=O)n2-c2ccccc2F)CC1 do in these assays?
Myeloid diff MLP: inactive; DAGLB inhibitor: inactive; H9c2 protect: 54; Rtt109 Vps75: inactive; ABHD5 PLIN5 PPI: inactive; HGIII-sPLA2 inh: inactive

What do the screens show for `COc1ccc(NS(=O)(=O)c2cccc(C(=O)NC3CCC(O)CC3)c2)cc1` (centres undefined)?
Myeloid diff MLP: inactive; DAGLB inhibitor: inactive; H9c2 protect: inactive; Rtt109 Vps75: inactive; ABHD5 PLIN5 PPI: inactive; HGIII-sPLA2 inh: inactive

What do the screens show for `C#CCOCCOCCOCCNc1nc(N2CCN(C(=O)[C@H](CCCN=C(N)N)n3cc(C(N)[C@@H](C)CC)nn3)CC2)nc(N2CCN(C(=O)[C@H](CCCCN)n3cc([C@@H](N)[C@H](C)CC)nn3)CC2)n1` (some centres undefined)?
Myeloid diff MLP: inactive; DAGLB inhibitor: inactive; H9c2 protect: inactive; Rtt109 Vps75: 54; ABHD5 PLIN5 PPI: inactive; HGIII-sPLA2 inh: inactive

What do the screens show for `COc1ccc(C=O)cc1OC1C=CCCC1` (centres undefined)?
Myeloid diff MLP: inactive; DAGLB inhibitor: inactive; H9c2 protect: inactive; Rtt109 Vps75: inactive; ABHD5 PLIN5 PPI: inactive; HGIII-sPLA2 inh: inactive

What do the screens show for `Cc1nn(C)c(Oc2ccccc2)c1CCNS(=O)(=O)c1ccccc1`?
Myeloid diff MLP: inactive; DAGLB inhibitor: inactive; H9c2 protect: inactive; Rtt109 Vps75: inactive; ABHD5 PLIN5 PPI: inactive; HGIII-sPLA2 inh: inactive
